Test results from paper PMC4336329 (PLoS ONE, 2015).
About 14,000 (4.5%) of roughly 310,000 compounds showed an effect of 50% or more. Effects have a minus sign here. Many of the other results were omitted from the sample, so strong results are more common in it than they were.

Molecular target: human ether-à-go-go-related gene (hERG) potassium channel (human, UniProt Q12809)
Test: primary screen, population patch clamp on CHO cells stably expressing hERG; higher = less effect of the substance
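Note: peak tail current of the secondary pulse compared with the same well before compound.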

Chain of human ether-à-go-go-related gene (hERG) potassium channel (Q12809 whole entry, looked up): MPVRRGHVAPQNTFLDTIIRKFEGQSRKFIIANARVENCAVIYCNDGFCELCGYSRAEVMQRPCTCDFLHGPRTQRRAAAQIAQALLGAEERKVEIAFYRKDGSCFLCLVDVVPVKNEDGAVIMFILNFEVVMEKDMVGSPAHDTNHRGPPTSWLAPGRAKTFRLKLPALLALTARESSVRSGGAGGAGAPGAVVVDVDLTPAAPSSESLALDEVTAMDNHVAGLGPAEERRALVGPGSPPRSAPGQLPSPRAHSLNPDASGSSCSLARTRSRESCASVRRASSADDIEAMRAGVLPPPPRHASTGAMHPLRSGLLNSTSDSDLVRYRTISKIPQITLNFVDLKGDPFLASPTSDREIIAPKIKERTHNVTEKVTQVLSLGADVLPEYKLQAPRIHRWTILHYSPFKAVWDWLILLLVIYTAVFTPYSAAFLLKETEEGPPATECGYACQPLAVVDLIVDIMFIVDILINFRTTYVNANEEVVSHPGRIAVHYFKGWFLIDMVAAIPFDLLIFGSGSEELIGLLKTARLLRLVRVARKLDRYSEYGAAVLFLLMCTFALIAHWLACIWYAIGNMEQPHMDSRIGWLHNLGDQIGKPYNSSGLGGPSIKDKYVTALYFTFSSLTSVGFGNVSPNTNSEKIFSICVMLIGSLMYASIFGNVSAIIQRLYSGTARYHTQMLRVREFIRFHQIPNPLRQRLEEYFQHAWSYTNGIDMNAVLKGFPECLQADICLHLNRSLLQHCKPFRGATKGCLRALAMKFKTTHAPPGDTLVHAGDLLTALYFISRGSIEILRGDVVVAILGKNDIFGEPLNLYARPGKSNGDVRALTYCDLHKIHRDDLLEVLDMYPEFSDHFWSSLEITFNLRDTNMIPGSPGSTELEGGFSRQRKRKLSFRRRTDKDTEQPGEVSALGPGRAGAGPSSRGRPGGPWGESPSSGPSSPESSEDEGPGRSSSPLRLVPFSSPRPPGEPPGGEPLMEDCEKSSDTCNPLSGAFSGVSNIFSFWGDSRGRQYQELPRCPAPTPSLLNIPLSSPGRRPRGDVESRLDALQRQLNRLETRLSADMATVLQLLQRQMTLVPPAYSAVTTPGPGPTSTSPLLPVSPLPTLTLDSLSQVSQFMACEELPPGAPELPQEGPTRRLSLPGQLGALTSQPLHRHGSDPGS

SMILES | hERG current change (%, negative = inhibition) at 10uM [%]
CC1=C(C(=O)Nc2ccccn2)C(c2ccccc2)n2ncnc2N1 (centres unmarked) | 13.7
Cc1cc(=O)[nH]c(N/N=C/c2sccc2C)n1 | -1.84
O=C(O)c1nccnc1C(=O)Nc1ccc(Oc2c(Cl)cccc2Cl)nc1 | -26.1
COc1ccccc1-n1c(=O)[nH]c2c(C(N)=O)nc(CC(C)C)nc21 | 5.01
Cc1ccc(S(=O)(=O)N2CCCC2C(=O)Nc2nc3ccccc3s2)cc1 (centres unmarked) | -14.8
COc1ccc(C2=CC3=C(Br)C(=O)C(C)(O)C(=O)C3=CO2)cc1 (centres unmarked) | 11.9
CCN1C(=NCc2cccc(Cl)c2)N[C@@H](c2cccc(F)c2)C(C(=O)OC)=C1C | -41.4
O=C(Nc1ccccc1F)c1ccccc1-c1ccc(C(F)(F)F)cc1 | -5.12
CC1(C)CC2(CC(c3ccccc3)Oc3cc(O)ccc32)NC(=O)N1 (centres unmarked) | 3.54
Cc1cc(C)nc(N2CCCC(C(=O)NCc3cccc(C(F)(F)F)c3)C2)n1 (centres unmarked) | 16.7
COc1ccc([N+](=O)[O-])cc1NC(=O)C(C)Sc1nc(C)c(C)c(C)n1 (centres unmarked) | -44.4
OCCC1CN(Cc2ccc(Oc3ncccn3)cc2)CCN1C1CCCCC1 (centres unmarked) | -7.34
CC(C)(C)NC(=O)c1ccc2c(c1)N(CC(=O)NC1CCCC1)C(=O)C(C)(C)O2 | 8.72
O=C(N/N=C/c1cccnc1)c1cc2ccccc2cc1O | 5.26
COc1cccc(-c2ccc(NC(=O)C3CCCN(Cc4cnn(C(C)C)c4)C3)cc2)c1 (centres unmarked) | -79.7
N#Cc1nc(COc2ccc(F)cc2)oc1N1CCN(Cc2ccccc2)CC1 | -75.3
CCCCc1ccc(NC(=S)N2CCN(C(=O)c3ccco3)CC2)cc1 | -75.3
CCCCCc1nc2c(c(=O)c3ccccc3n2C)c(=O)n1C1CCCCCC1 | 1.32
COc1ccccc1Cn1c(-c2ccco2)nc2nc3ccccc3nc21 | -4.67
COC(=O)c1ccc(NC(=O)C2CCN(C(=O)c3cc(OC)c(OC)c(OC)c3)CC2)cc1 | 6.73
O=c1c2ccccc2nc(N2CCCC2)n1-c1ccc(Cl)cc1 | -3.18
CCNC(=O)CN(c1ccc(C)cc1)S(=O)(=O)c1ccccc1 | 7.75

SMILES | hERG current change (%, negative = inhibition) at 10uM [%]
CC(C)(C)NC(=O)C(c1ccc(O)cc1)N(C(=O)Cn1nnc(-c2ccc(F)cc2)n1)c1ccccc1F (centres unmarked) | -1.66
CCN1CCN(c2ccc(S(=O)(=O)N3CCCCC3)cc2NC(=O)Cc2c(Cl)cccc2Cl)CC1 | -38.6
c1ccc2c(c1)CC(CN1CCNCC1)O2 (centres unmarked) | -52.3
C/C=C/c1ccc(OCCN2C(=O)NC(C)(C)C2=O)c(OC)c1 | 6.58
CCOc1ccc(S(=O)(=O)N2CCC(C(=O)NCCN3CCOCC3)CC2)cc1C | 1.77
COc1ccccc1N1CCN(c2nc(C)nc3c2oc2ccccc23)CC1.Cl | -1.5
O=C1C2CCCN2C(=O)N1CCCCN1CCN(c2ccccc2)CC1 (centres unmarked) | -21.6
COc1ccccc1C(=O)OCC(=O)Nc1cc(S(=O)(=O)N2CCOCC2)ccc1N1CCCC1 | -7.82
CCCc1cnc(N2CCN(C(=O)c3c(-c4ccccc4)noc3C)CC2)nc1 | -24.5
O=C(/C=C/c1ccco1)N1CCN(S(=O)(=O)c2cccs2)CC1 | -7.4
COc1ccc(N2C(=O)CC(NNC(=O)c3cc(C)oc3C)C2=O)cc1 (centres unmarked) | 23.6
COc1ccc(/C=C(\C#N)C(=O)Nc2cc(S(=O)(=O)N3CCCCC3)ccc2N2CCCCC2)cc1 | 6.92
Cc1cc(=O)n2nc(N3CCCC(C(=O)N4CCOCC4)C3)sc2n1 (centres unmarked) | 3.1
COc1ccc(-n2cc(-c3ccc(OC)c(OC)c3)[nH]c2=S)cc1 | 6.1
Cc1ccc(OCC(=O)Nc2ccc(N3CCN(C(=O)c4ccco4)CC3)cc2)cc1 | -56.1
COc1ccc(S(=O)(=O)Cc2ccc(C(=O)NCc3ccccc3)o2)cc1 | -14.3
Cc1ccc(OCCNCC(O)COc2ccccc2)cc1.O=C(O)C(=O)O (centres unmarked) | -44.2
O=C(CN1CCN(c2ccccc2)CC1)NCc1ccc(F)cc1 | -11
O=C(Nc1ccc2c(c1)OCO2)C(c1ccccc1)N1CCN(C(=O)c2ccco2)CC1 (centres unmarked) | -33.2
Cc1sc2ncnc(N(C)Cc3ccco3)c2c1C | -4.64
O=C(CN1CCCC1)Nc1ccccc1Sc1ccccc1 | -13.5
Cc1ccc(CN2CCc3c(OCC(=O)Nc4cc(C)ccc4C)cccc3C2=O)cc1 | 4.23

SMILES | hERG current change (%, negative = inhibition) at 10uM [%]
CCn1c(N2CCN(C(=O)/C=C/c3ccccc3)CC2)nc2ccccc21 | -80.8
Cc1ccc2nc(N3CCN(C(=O)c4ccco4)CC3)sc2c1 | -32
O=C(c1cc2nc(-c3ccccc3)cc(C(F)(F)F)n2n1)N1CCOCC1 | -29.3
COc1ccc(C)cc1S(=O)(=O)NCC(c1ccc2c(c1)OCO2)N1CCOCC1 (centres unmarked) | -13.6
CCCCNC(=O)Nc1c(C(=O)OCC)[nH]c2ccccc12 | 6.83
Cc1ccc(C)c(N2CCN(CCCNC(=O)CCn3c(=O)c4cccn4c4cccnc43)CC2)c1 | -70
Cc1ccc(NS(=O)(=O)c2ccc(C(=O)NCc3ccccn3)cc2)cc1 | 18.8
O=C(CSc1ncc(-c2ccccc2)nn1)NCc1ccco1 | -23.6
CCOc1ccccc1N1CCN(CC(O)COCc2cccs2)CC1 (centres unmarked) | -32.1
O=S(=O)(c1cccs1)N1CCN(Cc2nc3ccccc3s2)CC1 | -27.8
Cc1ccc(S(=O)(=O)NC(=NCC(=O)O)c2ccccc2)cc1 | 2.94
Cc1cc(C)c(S(=O)(=O)N2CCCC(C(=O)NCc3cccnc3)C2)c(C)c1 (centres unmarked) | -27
CC(=O)c1cccc(Nc2cc(C)nc3ccccc23)c1.Cl | -64
N/C(=N\O)c1ccc([N+](=O)[O-])s1 | 11
CCc1cccc(NC(=O)CNC(=O)N2CC(=O)Nc3ccccc32)c1 | -8.55
N#Cc1ccc(CN2C(=O)NC3(CCCCCC3)C2=O)cc1 | -32.2
CCN(C(=O)COC(=O)C1CCN(S(=O)(=O)c2ccc(C)c(C)c2)CC1)C1CCS(=O)(=O)C1 (centres unmarked) | -7.82
COc1cccc(N=Nc2c(N)[nH]n3c(=O)c4c(nc23)CCCC4)c1 | 12.2
O=C1NC2(CCCCCC2)C(=O)N1Cc1ccc(Br)cc1 | 4.06
C=CCn1c(SCC(=O)Nc2cc(C)on2)nc2sc(C)c(C)c2c1=O | -0.759
CCN1CCN(S(=O)(=O)c2ccc(Cl)c(C(=O)N(C)C(c3ccccc3)c3ccccc3)c2)CC1 | -50.5
O=C(Cc1cccs1)N1CCN(c2ccc(F)cc2)CC1 | -4.82

SMILES | hERG current change (%, negative = inhibition) at 10uM [%]
O=C(O)c1cc(-c2ccccc2)nn1CC1CC(c2cccc([N+](=O)[O-])c2)=NO1 (centres unmarked) | 19.1
Cc1ccc(NS(=O)(=O)c2ccc(NC(=O)N3CCCCC3)cc2)cc1 | 8.78
CCOC(=O)C1CCN(C(=O)COC(=O)CSc2ccc([N+](=O)[O-])cc2)CC1 | -39.5
CCN(CC)CCSc1nc2ccccc2c(=S)n1-c1ccccc1.Cl | -51.9
COc1cccc(-c2cn(-c3cccc(C(F)(F)F)c3)c(=S)[nH]2)c1 | 20.4
COc1cccc(-n2cc(CNCc3c(C(=O)N(C)C)nc4ccc(Cl)cn34)cn2)c1 | -55.9
CCN1CCN(Cc2ccc(NC(=O)c3cc(NC(=O)C(=O)c4c[nH]c5ccccc45)cc(OC)c3)cc2C(F)(F)F)CC1 | 8.1
CN(C)CCCN(C(=O)c1cc2ccccc2oc1=O)c1nc2ccc(F)cc2s1.Cl | -68.1
COC(=O)C1=C(C)N(Cc2ccccc2)C(=O)/C1=C\c1ccco1 | 2.06
Br.CCCCn1c(=N)n(CCOc2ccc(C)cc2)c2ccccc21 | -73.1
CCCCN1CCC(COC(=O)c2cc(Cl)c(N)c3c2OCCO3)CC1.Cl | -59.4
Cc1cc(CNC(=O)c2cccc([N+](=O)[O-])c2)c2ccccc2n1 | 6.72
CC(=O)Nc1cccc(C(=O)NCC2(N3CCCCC3)CCCCC2)c1 | 19.4
CCc1ccc(NC(=O)C2CCCN2S(=O)(=O)c2ccc3c(c2)C(C)(C)C(=O)N3C)cc1 (centres unmarked) | -51
CC1(c2ccccc2)NC(=O)N(Cc2ccc([N+](=O)[O-])cc2)C1=O (centres unmarked) | -31
COc1ccc(Cl)cc1S(=O)(=O)N1CCN=C1Cc1ccccc1 | -18.9
Cc1nn(C)cc1/C=N/NC(=O)Cn1nccc1C | -1.28
CC(=O)c1ccc(OCc2ccc(C(=O)c3ccccc3)cc2)cc1 | 0.433
CCCCn1c(C)cc(/C=C(\C#N)C(=O)O)c1C | -80
O=C(NCc1ccc2c(c1)OCO2)Nc1ccc(Cl)cc1 | 5.12
